Screening data: PubChem BioAssay, National Center for Advancing Translational Sciences (NCATS)
A selection: hits, their analogues and other compounds. The true share with any hit is near 3.8%.
ATXN2 expr inh – Primary qHTS for Inhibitors of ATXN expression | HEK-293 ATXN2-luciferase reporter, luminescence, 24 h | Potency, µM (top dose mostly 57 µM), for the others: at the highest dose activity change, negative = inhibition, usual class: inhibitors | 0.72% of 360,000 active | AID 1745845, 2022; also: % is scaled to controls: 0 for no effect and ±100 for the full control effect; nearly all actives have a fitted effect of over 55% in size
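qHTS (up to 57 uM final) was run with 24 h compound exposure of reporter cells at 37 °C. Each well was multiplexed: SteadyGlo luminescence measured ATXN2-luciferase expression after a fluorogenic Gly-Phe-AFC viability readout (25 uM final).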
HepG2 viability – qHTS for Inhibitors of TGF-b: Cytotox Counterscreen | Potency, µM (series often up to 46.1 µM), inactives show at the highest dose activity change, negative = cytotoxicity, usual class: cytotoxic | AID 588856, 2011 | HepG2 CAGA-GFP viability, ATP luminescence, 18 h | 0.76% of 410,000 active
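CellTiter-Glo luminescence gave cytotoxicity after 18 hours at 37 degrees C. The cells were HepG2 CAGA-GFP in 1% FBS DMEM, stimulated with 500 pg/mL TGF-beta after compound addition. %Activity was normalised to no-cell wells (complete cell-killing) and DMSO (no toxicity), and curves were fitted and classified.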
TGFb inhibitor – qHTS for Inhibitors of TGF-b; 1.2% of 410,000 active; HepG2 CAGA-GFP TGF-b/SMAD3 reporter, GFP fluorescence, 18 h; TGF-beta stimulated, 500 pg/mL final; Potency, µM (series often up to 46.1 µM), for inactives: top-dose activity, negative = inhibition, usual class: inhibitors; also: % is scaled to controls: 0 for no effect and ±100 for the full control effect; nearly all actives have a fitted effect of over 65% in size
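GFP signal (ex488/em500-530) from TGF-beta-stimulated HEPG2 CAGA-GFP cells, 500 pg/mL final, 18 h at 37 degrees C in DMEM plus 1% FBS, normalized to unstimulated and DMSO-stimulated controls.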
ATXN viability – Viability Counterscreen for Primary qHTS for Inhibitors of ATXN expression | S2 cells (HEK-293 line with an ATXN2-luciferase reporter) viability, CellTiter-Fluor protease fluorescence, 24 h | 0.49% of 400,000 active | AID 651635, 2014 | Potency, µM (titrated, usually from 56.7 µM), most hits filed as cytotoxic; also: nearly all actives have a fitted effect of over 40% in size
Nrf2 inh – Nrf2 qHTS screen for inhibitors; A549 ARE-Fluc reporter, luciferase luminescence, 18-24 h; Potency, µM (series often up to 46 µM), for the others: top-dose activity change, negative = inhibition, actives largely listed as inhibitors; 2.1% of 360,000 active; also: % is scaled to controls: 0 for no effect and ±100 for the full control effect; nearly all actives have a fitted effect of over 60% in size
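Cells were seeded and rested 2 h, then exposed to compounds for 18-24 h. CellTiter-Fluor was read first as a viability measure. BugLite was added 15 min before the final luminescent read of ARE-luciferase activity in A549 cells.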
A549 tox – Nrf2 qHTS screen for inhibitors: counterscreen for cytotoxicity; A549 ARE-Fluc cells, CellTiter-Fluor viability, 18-24 h; Potency, µM (doses to about 46 µM), without a hit: at the highest dose activity change, negative = cytotoxicity, actives largely listed as inhibitors; 0.16% of 390,000 active; AID 504648, 2011; also: % is scaled to controls: 0 for no effect and ±100 for the full control effect
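A549 ARE-Fluc cells in 5% FBS OPTI-MEM, 5000 cells/well, rested 2 h then exposed to compounds in concentration-response for 18-24 h at 37 °C. Viability by CellTiter-Fluor fluorescence (Ex 405/Em 525) after 30 min; luciferase luminescence (BugLite, 15 min, RT) read afterwards.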
* marks the source's active call; other numbers are inactive results; i = inactive; u = inconclusive; x = no result shown; ! = a repeat was not active; [ ] = dose if it differs, or a comment. Calls follow the shape of the dose curve; as a rule, active = well fitted curve in the direction sought with a large enough effect; inconclusive = small, poorly fitted or top-dose-only effect, or another doubt; inactive = no such curve, though single readings can be large; an effect the other way counts as inactive or inconclusive. Potency is read from the fitted curve at half-maximal effect.

SMILES | ATXN2 expr inh | HepG2 viability | TGFb inhibitor | ATXN viability | Nrf2 inh | A549 tox
Cc1ccc(NN2C(=O)C=C(c3ccc(Cl)cc3)C2=O)cc1 | 25µM* | -54% | u | x | 7% | 6%
Cc1ccc(-n2ncc3c(NCc4cccnc4)ncnc32)c(C)c1 | 13% | -17% | -26% | i | 9.2µM* | -13%
CC(C)C[C@H](NC(=O)c1nc[nH]c1C(=O)NCc1ccccc1)C(=O)OC(C)(C)C | u | -80% | 11µM* | u | -19% | -6%
COc1ccccc1NC(=O)COC(=O)c1cc2ccccc2cc1O | -4% | -46% | 8% | i | 2% | 1%
Cc1cccc(Nc2nnc(SCC(=O)N(C)C3CCS(=O)(=O)C3)s2)c1C (centres undefined) | 9% | 0% | 3% | i | 7% | 11%
CSc1ncc(C(=O)NCc2ccc(F)cc2)c(-c2ccccc2)n1 | -15% | -10% | -7% | i | 41% | 7%
CCOc1cc2ncc(C#N)c(Nc3ccc(F)c(Cl)c3)c2cc1NC(=O)C=CCN(C)C | 22µM* | x | x | x | x | x
O=C(c1cccn1-c1nnc(N2CCCC2)s1)N1CCN(c2ccc(Cl)cc2)CC1 | x | -25% | u | x | 0% | 15%
CCC/C(=C1/c2ccccc2C(=O)N1c1ccccc1)c1cnc(OC)nc1 | -11% | -18% | 13µM* | i | 8% | 5%
CCCn1c(CC)nc([N+](=O)[O-])c1S(=O)(=O)c1ccccc1 | u | 11µM* | u | x | 21µM* | u
COC(=O)C1C[C@@H]2C3=C(C(=O)[C@@](C)(NC(=O)c4ccccc4)C3[C@H](C(=O)OC)C1)[C@H](C)n1c(=O)n(-c3ccccc3)c(=O)n12 (some centres undefined) | x | -4% | -7% | x | 23% | 19%
O=C(NCCc1csc(-c2ccc(C(F)(F)F)cc2)n1)c1cccs1 | -23% | -23% | 7% | u | 26µM* | -2%
Cc1cc(NC(=O)COC(=O)C2CCN(S(=O)(=O)c3ccccc3)CC2)c([N+](=O)[O-])cc1C | 6% | 0% | -3% | i | -2% | -5%
COc1ccc2cc(CN(C)C(=O)CN3C(=O)NC4(CCCC4)C3=O)ccc2c1 | x | -4% | -10% | i | x | x
COc1ccc(CNCCC(c2ccc(OC)cc2)c2ccccc2OC)cc1 (centres undefined) | -37% | 11µM* | u | u | 24% | -7%
CC(C)(C)c1ccc(Cn2c(=N)n(CC(O)c3ccco3)c3ccccc32)cc1 (centres undefined) | u | -80% | 16µM* | 21µM* | -8% | -17%
Cc1ccc(-n2nnnc2SCn2nnc3ccccc3c2=O)c(C)c1 | -14% | -21% | -4% | i | 9.2µM* | u
COc1ccccc1N1CCN(c2nc(C)nc3c2oc2ccccc23)CC1 | 35µM* | -52% | u | u | x | -5%
CCN1CCN(C2=C(NS(=O)(=O)c3ccc(C)cc3)C(=O)c3ccccc3C2=O)CC1 | u | 11µM* | 13µM* | u | u | u
Cc1cccc(NC(=O)CSc2nc3ccccc3nc2N2CC(C)OC(C)C2)c1 (centres undefined) | -11% | 8% | u | u | u | -9%
CCOC(=O)c1c(NC(=O)/C=C/c2ccc(C(C)C)cc2)sc2c1CCC2 | x | -6% | -6% | x | 0% | 0%
CCOC(=O)c1ccc(NC(=O)CCc2nc(-c3ccc(C)cc3)no2)cc1 | 0% | -71% | 5% | i | 15µM* | -19%
CC(C)(C)n1ncc2c(=O)n(Cc3ccc(F)cc3)cnc21 | x | -4% | 6% | x | x | x
CCOCCCNC(=S)N1CCN(c2nc(-c3ccc(F)cc3)cs2)CC1 | u | -42% | u | i | 16µM* | -17%
O=S(=O)(Nc1ccncc1)c1cc(Cl)c(Cl)cc1Cl | x | -35% | 13% | i | -47% | -3%
SMILES | ATXN2 expr inh | HepG2 viability | TGFb inhibitor | ATXN viability | Nrf2 inh | A549 tox
CCCC[n+]1ccn(C2=C([O-])c3ccccc3C(=O)/C2=N\S(=O)(=O)c2ccccc2)c1 | u | 11µM* | 8.9µM* | u | 20µM* | u
CCOc1ccc(/C=C/c2nc(C#N)c(Nc3ccc(OCC)cc3)o2)cc1 | x | -5% | 2% | x | 25% | -11%
CCOC(=O)c1c(NC(=O)COc2ccc(OC)cc2)sc(C(=O)N(CC)CC)c1C | x | -32% | x | x | 23µM* | -22%
c1ccc(-c2cc(NCCN3CCCCC3)c3ccccc3n2)cc1 | 28µM* | -35% | u | x | -1% | -11%
COc1ccc(CN(C)C(=O)CNC(=O)c2sc3ccccc3c2Cl)c(OC)c1OC | -6% | -1% | -12% | u | u | 1%
CC(=O)Nc1ccc(S(=O)(=O)NC2=C(N3CCN(C)CC3)C(=O)c3ccccc3C2=O)cc1 | x | -61% | u | 14µM* | 18% | 2%
COc1ccc(NC(=O)CN2CCCN(Cc3ccc(Cl)cc3)S2(=O)=O)cc1Cl | 0% | -21% | u | u | -10%[9.27 µM] | -10%
COc1cccc(C2c3c(ncn(Cc4cccs4)c3=N)Oc3ccc4ccccc4c32)c1 (centres undefined) | x | x | x | x | -3% | -3%
COc1cccc(CCN2CCC(CNS(=O)(=O)c3cc(-c4cc(C)no4)ccc3C)CC2)c1 | x | -110% | 16µM* | u | -1% | 7%
O=C(Sc1ccc(Cl)cc1)c1ccccn1 | -7% | -31% | -8% | i | 29% | 1%
O=C(Nc1ccc(F)cc1)c1cccnc1NCCc1ccccc1 | -15% | -5% | 0% | x | u | -4%
